The test system of assay [1] is Plasmodium falciparum Sir2 (PF13_0152, Sir2A). Kind of assay: pfSir2 binders on small-molecule microarrays, primary screen, biochemical, small-molecule microarray, 635 nm fluorescence (AID 1098).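 Also: score merges spot fluorescence intensity with its signal-to-noise ratio.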 The note with it: small-molecule microarray binding, fluorescence 635 nm; higher = more signal.
Assay [2] in a line: small-molecule microarray binders of probe aDKK1, primary screen, biochemical, biotinylated probe, 635/667 nm fluorescence (AID 1099).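 Also: score merges 667nm spot fluorescence with signal to noise across triplicate slides.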 The note with it: higher = more signal.
The nature of assay [3]: small-molecule microarray binders of probe aCHRDL2, primary screen, biochemical, biotinylated probe, 635/667 nm fluorescence (AID 1100). The note with it: higher = more signal.
Assay [4] is described as follows: splicing luciferase reporter signal modulators, primary screen, spliceosome inhibition project, cell-based, HEK293, splice +/- reporter (AID 1101).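 Also: HEK293 cells carrying a splicing-competent luciferase reporter gene; test concentration not given here.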 The note with it: luminescence, 24 h, higher = more signal, called active from +8 up or from −8 down. In general terms: A reporter such as luciferase makes a cellular process visible.
In assay [5] the target is Fibroblast growth factor 10 (Homo sapiens) (UniProt O15520). Kind of assay: FGF10 binders on small-molecule microarrays, primary screen, biochemical, small-molecule microarray, 635 nm fluorescence (AID 1102). The note with it: FGF10 binding, fluorescence 635 nm, higher = more signal.
For assay [6], the system named is glycogen synthase kinase-3 (GSK3A per assay name; protocol says GSK3B). Kind of assay: GSK3 binders on small-molecule microarrays, primary screen, biochemical, small-molecule microarray, 635 nm fluorescence, GSK3A (AID 1103). Also: the record names both GSK3A and GSK3B. The note with it: small-molecule microarray binding, fluorescence 635 nm; higher = more signal.
For assay [7], the target named is Epidermal growth factor receptor (Homo sapiens) (UniProt P00533). Kind of assay: EGFR binders on small-molecule microarrays, primary screen, biochemical, small-molecule microarray, 635 nm fluorescence (AID 1104).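 Also: score merges 667 nm emission intensity with spot signal to noise over triplicate slides.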 The note with it: EGFR binding, higher = more signal.
Assay [8] addresses Follistatin-related protein 3 (Homo sapiens) (UniProt O95633). Kind of assay: FSTL3 binders on small-molecule microarrays, primary screen, biochemical, small-molecule microarray, 635 nm fluorescence (AID 1105).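 Also: score merges emission near 667 nm and signal to noise per printed spot across three slides.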 The note with it: FSTL3 binding, higher = more signal.
Assay [9] concerns the target Dickkopf-related protein 1 (Homo sapiens) (UniProt O94907). The experiment in a line: DKK1 binders on small-molecule microarrays, primary screen, biochemical, small-molecule microarray, 635 nm fluorescence scan (AID 1106).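 Also: score merges emission near 667 nm with signal to noise over three replicate slides.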 The note with it: DKK1 binding, higher = more signal.
Assay [10] concerns Inhibin beta A chain (activin A). The experiment in a line: INHBA (activin A) binders on microarrays, primary screen, biochemical, small-molecule microarray, 635 nm fluorescence scan (AID 1107).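 Also: mouse activin A protein probed at 4.33 µg/mL on printed slides; score merges bound-protein fluorescence near 667 nm with spot signal-to-noise.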 The note with it: small-molecule microarray binding, higher = more signal.
Assay [11] has as its system Human papillomavirus type 1a protein E7 (residues 44-93). Kind of assay: HPV1a E7 fragment binders on microarrays, primary screen, biochemical, small-molecule microarray, residues 44-93, 635 nm fluorescence (AID 1108).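 Also: E7 fragment applied at 1 µg/mL in TBST for 1 h at 4 C; score combines spot fluorescence with its signal to noise ratio.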 The note with it: small-molecule microarray binding, fluorescence 635 nm; higher = more signal.
Assay [12] can be described thus: modulators of HCV replicon luciferase signal, primary screen, HCV replication inhibitor project, Huh7 cells, luciferase reporter (AID 1109).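 Also: huh7 hepatoma cells harbouring a luciferase neomycin HCV replicon reporter; luciferase luminescence as measure of HCV replicon replication; test concentration not given here.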 The note with it: 48 h, higher = more signal. In general terms: In antiviral work, replicon cells carry a viral genome segment that copies itself.
The target of assay [13] is Left-right determination factor 2 (Homo sapiens) (UniProt O00292). The experiment in a line: LEFTY2 binders on small-molecule microarrays, primary screen, biochemical, small-molecule microarray, 635 nm fluorescence scan (AID 1110). The note with it: LEFTY2 binding, higher = more signal.
The target of assay [14] is Calmodulin-1 (Homo sapiens) (UniProt P0DP23). The experiment in a line: CALM1 binders on microarrays, EGTA buffer, profiling panel, biochemical, small-molecule microarray, Cy5-labelled CALM1 (AID 1111).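 Also: labelled calmodulin applied in Tris saline Tween buffer holding calcium plus EGTA and DTT.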 The note with it: Cy5-CALM1 binding fluorescence, higher = more signal.
Assay [15] shares this target. Kind of assay: calcium-bound CALM1 binders on microarrays, profiling panel, artefact control for SMM control-protein annotation, biochemical, small-molecule microarray, Cy5-labelled CALM1, plus calcium (AID 1112).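 Also: score merges spot fluorescence with signal to noise from triplicate slides.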 The note with it: Cy5-CALM1 binding fluorescence, higher = more signal.
A short description of assay [16]: small-molecule microarray binders of probe aWnt5a, primary screen, biochemical, biotinylated probe, 635/667 nm fluorescence (AID 1113).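 Also: score merges 667 nm fluorescence intensity with signal-to-noise per printed feature.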 The note with it: higher = more signal.
Assay [17] is described as follows: small-molecule microarray binders of probe aShh, primary screen, biochemical, biotinylated probe, 635/667 nm fluorescence (AID 1114).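 Also: probe is biotin-labelled aShh protein from a stem cell growth factor screen; measures binding of labelled protein to compounds printed on the slide; score merges feature fluorescence at 667 nm with signal-to-noise.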 The note with it: higher = more signal.
A short description of assay [18]: small-molecule microarray binders of probe aNog, primary screen, biochemical, biotinylated probe, 635/667 nm fluorescence (AID 1115).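 Also: probe is biotinylated aNog protein used at 0.15 µg/mL for 1 h at 4 C; z-score combines 667 nm fluorescence of each spot with its signal to noise.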 The note with it: higher = more signal.
In assay [19] the target is Torsin-1A-interacting protein 1 (Homo sapiens) (UniProt Q5JTV8). Kind of assay: LAP1 binders from COS7 cell lysate, primary screen, small-molecule microarray, 635/667 nm fluorescence (AID 1116). The note with it: COS7-hLAP1 lysate binding, 635 nm fluorescence, higher = more signal.
For assay [20], the target named is Alpha-bungarotoxin (Bungarus multicinctus) (UniProt P60615). The experiment in a line: alpha-bungarotoxin binders on microarray, profiling panel, artefact control for SMM control protein annotation, biochemical, small-molecule microarray, Alexa647 label, 635/667 nm fluorescence (AID 1117). The note with it: alpha-BTX-A647 binding fluorescence, higher = more signal.

Calls of active or inactive are those of the source.

Epidermal growth factor receptor (Homo sapiens), sequence (P00533 whole entry, looked up): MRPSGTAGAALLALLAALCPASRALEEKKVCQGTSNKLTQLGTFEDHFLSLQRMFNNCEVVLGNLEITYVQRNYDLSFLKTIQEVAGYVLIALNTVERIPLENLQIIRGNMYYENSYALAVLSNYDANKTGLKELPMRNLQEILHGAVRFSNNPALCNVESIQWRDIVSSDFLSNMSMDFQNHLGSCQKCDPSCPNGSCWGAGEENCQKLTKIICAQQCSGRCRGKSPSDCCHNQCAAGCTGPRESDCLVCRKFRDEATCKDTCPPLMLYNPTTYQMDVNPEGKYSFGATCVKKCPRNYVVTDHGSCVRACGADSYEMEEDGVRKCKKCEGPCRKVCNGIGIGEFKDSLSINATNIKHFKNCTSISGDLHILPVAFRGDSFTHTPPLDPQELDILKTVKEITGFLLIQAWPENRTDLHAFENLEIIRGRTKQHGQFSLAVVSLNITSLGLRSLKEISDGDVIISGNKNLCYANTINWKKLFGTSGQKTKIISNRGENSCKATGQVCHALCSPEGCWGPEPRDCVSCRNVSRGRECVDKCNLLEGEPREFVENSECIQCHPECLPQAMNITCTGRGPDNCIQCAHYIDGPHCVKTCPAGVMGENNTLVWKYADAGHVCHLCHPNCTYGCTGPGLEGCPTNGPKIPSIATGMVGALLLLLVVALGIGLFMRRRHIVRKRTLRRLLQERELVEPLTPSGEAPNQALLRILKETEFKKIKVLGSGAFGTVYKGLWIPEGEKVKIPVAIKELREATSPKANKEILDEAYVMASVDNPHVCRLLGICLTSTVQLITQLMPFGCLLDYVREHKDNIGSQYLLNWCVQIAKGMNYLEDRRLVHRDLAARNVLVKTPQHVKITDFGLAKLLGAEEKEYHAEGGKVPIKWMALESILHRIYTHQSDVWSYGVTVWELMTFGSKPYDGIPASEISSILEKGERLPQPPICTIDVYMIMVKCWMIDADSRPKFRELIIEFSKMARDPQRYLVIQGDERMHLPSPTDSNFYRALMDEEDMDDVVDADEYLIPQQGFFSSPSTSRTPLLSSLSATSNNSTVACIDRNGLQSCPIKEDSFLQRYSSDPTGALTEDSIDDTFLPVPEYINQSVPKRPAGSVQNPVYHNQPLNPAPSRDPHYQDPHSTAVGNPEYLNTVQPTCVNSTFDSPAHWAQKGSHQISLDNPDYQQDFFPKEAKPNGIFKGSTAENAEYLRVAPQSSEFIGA
Dickkopf-related protein 1 (Homo sapiens), sequence (O94907 whole entry, looked up): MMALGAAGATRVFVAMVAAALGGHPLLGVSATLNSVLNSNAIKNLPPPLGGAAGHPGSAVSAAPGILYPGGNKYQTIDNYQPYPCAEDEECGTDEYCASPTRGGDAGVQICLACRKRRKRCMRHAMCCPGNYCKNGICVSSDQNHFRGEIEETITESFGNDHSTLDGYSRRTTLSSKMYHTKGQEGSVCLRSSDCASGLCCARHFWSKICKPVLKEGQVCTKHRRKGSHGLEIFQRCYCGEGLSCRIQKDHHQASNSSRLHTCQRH
Fibroblast growth factor 10 (Homo sapiens), sequence (O15520 whole entry, looked up): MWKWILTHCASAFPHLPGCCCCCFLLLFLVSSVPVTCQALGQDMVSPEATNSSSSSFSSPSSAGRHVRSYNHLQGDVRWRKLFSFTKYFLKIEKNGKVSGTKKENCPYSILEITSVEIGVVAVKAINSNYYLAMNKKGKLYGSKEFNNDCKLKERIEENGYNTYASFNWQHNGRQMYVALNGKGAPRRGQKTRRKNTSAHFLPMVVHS
Alpha-bungarotoxin (Bungarus multicinctus), sequence (P60615 whole entry, looked up): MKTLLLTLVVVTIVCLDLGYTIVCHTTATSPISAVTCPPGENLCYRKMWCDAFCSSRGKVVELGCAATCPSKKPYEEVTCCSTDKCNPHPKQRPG
Left-right determination factor 2 (Homo sapiens), sequence (O00292 whole entry, looked up): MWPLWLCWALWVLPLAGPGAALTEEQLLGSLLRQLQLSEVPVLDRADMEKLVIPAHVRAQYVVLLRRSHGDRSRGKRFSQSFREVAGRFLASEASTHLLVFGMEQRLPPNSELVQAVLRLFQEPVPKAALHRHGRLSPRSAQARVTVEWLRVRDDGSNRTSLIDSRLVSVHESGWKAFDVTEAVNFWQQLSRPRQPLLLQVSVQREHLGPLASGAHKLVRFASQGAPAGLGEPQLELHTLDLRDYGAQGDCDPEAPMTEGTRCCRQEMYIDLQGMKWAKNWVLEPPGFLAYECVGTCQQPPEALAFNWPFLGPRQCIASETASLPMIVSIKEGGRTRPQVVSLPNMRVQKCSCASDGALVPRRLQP
Torsin-1A-interacting protein 1 (Homo sapiens), sequence (Q5JTV8 whole entry, looked up): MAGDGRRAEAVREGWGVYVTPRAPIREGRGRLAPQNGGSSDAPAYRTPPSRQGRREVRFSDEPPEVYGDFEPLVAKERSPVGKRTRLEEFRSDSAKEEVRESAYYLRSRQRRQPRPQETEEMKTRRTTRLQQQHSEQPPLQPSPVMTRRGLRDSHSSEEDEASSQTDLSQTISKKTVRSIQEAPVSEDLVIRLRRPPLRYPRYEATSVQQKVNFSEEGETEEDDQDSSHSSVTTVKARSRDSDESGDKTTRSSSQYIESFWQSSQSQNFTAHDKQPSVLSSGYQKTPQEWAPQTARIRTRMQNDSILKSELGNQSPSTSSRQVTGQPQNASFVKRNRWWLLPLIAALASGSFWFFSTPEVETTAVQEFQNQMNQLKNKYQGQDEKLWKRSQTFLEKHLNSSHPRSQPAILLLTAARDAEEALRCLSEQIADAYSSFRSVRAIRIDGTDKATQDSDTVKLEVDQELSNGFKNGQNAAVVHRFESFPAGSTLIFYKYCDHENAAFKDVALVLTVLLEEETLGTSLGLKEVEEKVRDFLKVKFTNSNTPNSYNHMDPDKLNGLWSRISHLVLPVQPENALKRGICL
Follistatin-related protein 3 (Homo sapiens), sequence (O95633 whole entry, looked up): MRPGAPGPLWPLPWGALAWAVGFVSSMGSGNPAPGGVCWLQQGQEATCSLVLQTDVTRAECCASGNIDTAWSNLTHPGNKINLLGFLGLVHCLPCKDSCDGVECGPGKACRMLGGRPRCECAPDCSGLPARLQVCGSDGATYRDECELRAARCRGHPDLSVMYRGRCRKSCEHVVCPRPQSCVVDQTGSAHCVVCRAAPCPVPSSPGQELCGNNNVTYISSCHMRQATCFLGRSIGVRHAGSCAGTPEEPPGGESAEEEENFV

As to `C=CCOC(=O)[C@H]1[C@@H]2C(=O)O[C@@H](c3ccccc3)[C@@H](c3ccccc3)N2[C@@H](c2ccc(OCCOC(=O)[C@H]3C[C@H]4C(=O)N[C@@H](CCCCN(C)C)C(=O)N4[C@H]3c3cccc(OCCO)c3)cc2)[C@]12C(=O)Nc1ccc(I)cc12`, the composite z-score was 0.79 in assay [1]; -0.267 in assay [2]; -0.254 in assay [3]; 1.32 in [5]; 1.16 in [6]; 0.527 in assay [7]. Further, the composite z-score was 1.46 in assay [8]; 1.07 in assay [9]; 1.11 in [10]; 1.4 in assay [11]; 0.713 in assay [13]; -0.0131 in [14]. The composite z-score in [15] was -0.12; in assay [16] it was 0.108; in assay [17] it was 0.0671; in assay [18], 1.18; in assay [19], 0.811; in assay [20], 1.27. In addition, the z-score in [4] is 1.52 (inactive); in [12] it was -2.45.

Consider `O=C(CS)NCCCCCNC(=O)[C@@H]1C[C@@H]2C(=O)NCC(=O)N2[C@@H]1c1cccc(OCCO)c1`, for which the composite z-score in assay [1] was 1.17; in [2], 0.0565; in assay [3], 0.21; in [5] it was 0.18; in [6], 0.0776; in assay [7] it was 0.752. For the same compound, the composite z-score was 0.0486 in [8]; 0.543 in [9]; 0.501 in assay [10]; 0.275 in [11]; 0.387 in [13]; 0.129 in assay [14]. The composite z-score in [15] is -0.193; in [16], -0.16; in assay [17] it was -0.197; in assay [18], -0.137; in [19], 0.635; in assay [20], -0.315. The figures for the z-score in assay [4] and in assay [12] were -1.82 (inactive) and -0.125, respectively.

As to `CC(C)(C)OC(=O)CC[C@]1(C(N)=O)N=C(c2ccc(OCCCO)cc2)O[C@H]1c1ccccc1`, the composite z-score is 0.883 in assay [1]; 1.32 in [2]; 1.35 in [3]; 1.36 in [5]; 0.555 in assay [6]; -0.589 in assay [7]. Further, the composite z-score in assay [8] is -0.188; in assay [9], -1.16; in assay [10], 0.976; in [11], -0.0059; in assay [13] it was -0.23; in [14], 2.64. For the same compound, the composite z-score in assay [15] amounted to 1.66; in [16], 0.116; in assay [17], 0.707; in assay [18] it was 1.36; in assay [19], 3.07; in assay [20], 2.12. Further, the z-score is 0.138 (inactive) in assay [4] and 0.666 in assay [12].

Regarding `C#CCN1[C@H](/C=C/C2CC2)[C@H](Cc2ccccc2)OC(=O)[C@@H]1Cc1ccccc1`, the composite z-score was 1.16 in [1]; -0.411 in assay [2]; -0.507 in assay [3]; 0.294 in [5]; 0.109 in [6]; 0.323 in assay [7]. Moreover, the composite z-score in assay [8] is 0.326; in [9] it was 0.428; in [10] it was 0.849; in [11], -0.306; in assay [13], 0.294; in assay [14], -0.707. Besides, the composite z-score in [15] is -0.414; in [16], -0.164; in assay [17], -0.0066; in [18], -0.401; in assay [19] it was 0.0223; in assay [20], 0.106. The z-score is 0.23 (inactive) in assay [4] and -2.87 in assay [12].

Turning to `C=CCN1Cc2ccccc2[C@@H]2OC(c3ccc(OCCCO)cc3)=N[C@]2(CCS(=O)(=O)c2ccccc2)C1=O`, the composite z-score in assay [1] turned out to be 1.53; in assay [2] it was 0.205; in assay [3], 0.825; in assay [5] it was 1.4; in [6], 1.32; in assay [7], 1.01. The composite z-score in assay [8] was determined as 1.43; in [9], 1.41; in [10], 1.1; in assay [11] it was 1.33; in assay [13], 0.954; in assay [14], 0.804. The composite z-score was -0.321 in assay [15]; -0.0009 in [16]; 0.377 in assay [17]; 0.714 in assay [18]; 1.58 in assay [19]; 1.42 in assay [20]. For the same compound, the z-score in assay [4] was 0.211 (inactive); in assay [12] it was -1.48.

For the compound `COCC(=C=CC[C@H](O)c1cccc(OCCO)c1)C[C@H](O)c1cc(Cl)cc(Cl)c1O`, the composite z-score was 0.516 in [1]; -0.0921 in assay [2]; -0.174 in [3]; 1.55 in assay [5]; 1.17 in assay [6]; 0.331 in assay [7]. The composite z-score in assay [8] was 0.785; in assay [9] it was 0.551; in [10] it was 0.712; in assay [11], 1.37; in assay [13] it was 0.578; in assay [14] it was -0.0781. Besides, the composite z-score in [15] is -0.821; in assay [16], -0.0478; in [17], 0.0639; in [18] it was -0.328; in assay [19], 1.12; in assay [20] it was 0.0872. Moreover, the z-score in assay [4] was 0.102 (inactive); in assay [12], -0.566.
